Measurements published in PubChem BioAssay AID1446 (The Scripps Research Institute Molecular Screening Center, 2008).
The whole screen tested about 220,000 compounds, of which about 2,400 (1.1%) were called active. The full list was thinned out, with actives kept by preference. Unmarked numbers belong to inactive results.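 Rule for the calls: active = inhibition above the campaign mean plus 3 SD over all tested compounds (cut at about 24% in these data); inactive = the rest.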

Experiment: viability loss in Ba/F3 EpoR-JAK2V617F cells – cell-based, luminescence, JAK2V617F inhibitor project, primary screen (AID 1446);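 note: cytokine-independent growth of Ba/F3 cells driven by EpoR plus mutant JAK2; 0% = DMSO-treated cells and 100% = JAK inhibitor I control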
Settings: ATP luminescence, at 5.6 µM, hits give high values
`Cc1ccc(NC(=O)OCc2cncs2)cc1` showed an inhibition of 4.29%.
For `CCCn1c(NC(=O)C23CC4CC(CC(O)(C4)C2)C3)nc2ccccc21`, the inhibition was 53% (active).
With `CC1CCN(S(=O)(=O)c2ccc(S(=O)(=O)NCc3cccnc3)cc2)CC1` the inhibition was 0.32%.
`C/C(=N\NC(=O)c1cccc(N2CCCC2=O)c1)c1ccc(N)cc1` showed an inhibition of 0.87%.
Work on `Cc1nn(-c2ccccc2)c(NC(=O)c2cccs2)c(-c2ccc(Cl)cc2)c1=O` yielded an inhibition of -2.34%.
With `COc1ccc(C2=NOC(C(=O)NCc3ccco3)C2)cc1OC` (centres undefined) the inhibition was 56.5% (active).
Work on `O=C(N/N=C/c1coc2ccccc2c1=O)c1cc2ccccc2o1` yielded an inhibition of 2.09%.
Work on `CC(NC(=O)C(=O)Nc1nccs1)c1ccccc1` (centres undefined) yielded an inhibition of -0.5%.
In the case of `CC(=O)Nc1ccc(Nc2c3ccccc3nc3ccccc23)cc1`, the inhibition is reported as 102% (active).
Compound `CCOc1ccc(-n2c(O)c(/C=N/Nc3nnc(C)c(=O)[nH]3)c3ccccc3c2=O)cc1` has an inhibition of -1.02%.
For `Cc1cc(C(=O)CCl)c(C)n1CC1COc2ccccc2O1` (centres undefined), the inhibition was 2.03%.
With `O=c1oc2ccccc2cc1-c1csc(Nc2ccc(O)cc2)n1` the inhibition was 70.4% (active).
With `CC(C)c1ccc(Nc2nnc(SCC(=O)c3nnc(-c4ccccc4)o3)s2)cc1` the inhibition was 0.01%.
With `CCOC(=O)c1cc(-c2nnc(-c3cc(OC)c(OC)c(OC)c3)o2)c(C)nc1C` the inhibition was 0.18%.
With `O=C1N/C(=C/c2cccn2-c2ccccc2)C(=O)N1c1cccc(Cl)c1` the inhibition was 51.8% (active).
`COc1ccc(C(=O)NC(=S)Nc2ccc(N3CCCC3)cc2)cc1OC` showed an inhibition of -0.26%.
Compound `CC1C(=O)NC(=O)C1c1ccccc1` (centres undefined) has an inhibition of -4.47%.
In the case of `Cc1ccc(C(=O)NN(CCC#N)C2=NS(=O)(=O)c3ccccc32)cc1`, the inhibition is reported as -4.16%.
With `O=C(CNc1ccc(F)cc1F)NC(=O)NCc1ccco1` the inhibition was 4.79%.
For `COCCn1c(SCC(=O)c2[nH]c(C)c(C(C)=O)c2C)nc2ccccc2c1=O`, the inhibition was 1.81%.
In the case of `Nc1ccc(Oc2ccc(Cl)cc2)cc1`, the inhibition is reported as 7.34%.
Compound `Cc1n[nH]c(=O)n1-c1ccc(C(C)C)cc1` has an inhibition of 0.05%.
In the case of `Nc1ccc2nn(-c3ccc(Cl)cc3)nc2c1`, the inhibition is reported as -0.91%.
`Cc1onc(NC(=O)c2ccc([N+](=O)[O-])o2)c1Br` showed an inhibition of 2.15%.
For `CCOC(=O)c1cnc(Nc2nc3ccccc3o2)nc1CSC(=S)N1CCCCC1`, the inhibition was -2.9%.
For `Cc1cccc(NC(=O)c2ccc([N+](=O)[O-])o2)c1`, the inhibition was 38.7% (active).
Work on `O=C(COC(=O)CNS(=O)(=O)c1ccccc1)NC12CC3CC(CC(C3)C1)C2` yielded an inhibition of 2.17%.
With `Cc1ccc(-c2cnc(NC(=O)CCC(=O)N(C)Cc3ccccc3)n2C)cc1` the inhibition was 40.1% (active).
`COc1ccccc1N1CCN(CCCCOc2ccc(F)cc2)CC1` gave an inhibition of -1.67%.
With `Cn1c(N)c(C(=O)COC(=O)/C=C/c2ccc(OC(F)F)cc2)c(=O)n(C)c1=O` the inhibition was 2.97%.
Compound `O=S1(=O)CCC(NC(=S)SCc2ccccc2Br)C1` (centres undefined) has an inhibition of -4.11%.
For `Fc1ccc2[nH]c3c(N4CCN(Cc5ccc6c(c5)OCO6)CC4)ncnc3c2c1`, the inhibition was 37.1% (active).
Work on `CC1=C/C(=N\S(=O)(=O)c2ccccc2)C(C(C)C)=CC1=O` yielded an inhibition of -3.55%.
For `CCCCC1S/C(=N/N=C/c2cccs2)NC1=O` (centres undefined), the inhibition was 1.12%.
`CCOC(=O)c1ccc(NC(=O)CSc2ncccn2)cc1` gave an inhibition of -1.61%.
In the case of `COc1ccc(NC(=O)/C(Cl)=C(/Cl)S(=O)Cc2ccc(C)cc2)cn1` (centres undefined), the inhibition is reported as 100% (active).
Compound `CCN(CC)CCOC(=O)c1ccc(NC(=O)CNC(=O)c2ccccc2)cc1` has an inhibition of 0.68%.
With `COc1cc2c(cc1O)[C@H](Cc1ccc(Oc3cc(C[C@@H]4NCCc5cc(OC)c(O)cc54)ccc3O)cc1)NCC2` the inhibition was 1.92%.
With `CC1=C/C(=N\OS(=O)(=O)c2ccccc2)C=CC1=O` the inhibition was 40.6% (active).
Work on `Cc1nc(C(=O)N2CCCC(C(=O)c3ccc(Cl)cc3)C2)cs1` (centres undefined) yielded an inhibition of -2.53%.
Work on `COCCCNC(=O)/C=C/c1ccc(OCc2c(F)cccc2Cl)cc1` yielded an inhibition of -4.39%.
In the case of `Oc1ccc2ccccc2c1C=Nc1ccccc1`, the inhibition is reported as 0.08%.
In the case of `COc1ccc(Nc2cc(=O)oc3ccccc23)cc1`, the inhibition is reported as 55.1% (active).
With `NNC(=O)c1oc2nc(-c3ccccc3)cc(-c3ccco3)c2c1N` the inhibition was -4.49%.
Compound `Cn1nc(C(F)(F)F)cc1-c1ccc(/C=C(\C#N)C(=O)c2cccc(C(F)(F)F)c2)s1` has an inhibition of -2.61%.
With `Cc1ccc(-c2c[n+](CC(=O)Nc3ccccc3)c3n2CCC3)cc1` the inhibition was -4.7%.
For `CCOP(=O)(OCC)C(Nc1cccc(C)c1)c1ccc(F)cc1` (centres undefined), the inhibition was -3.26%.
Compound `CCN1CCN(CCNC(=O)c2ccc(/C=C3/Sc4ccccc4N(Cc4cccc(C)c4)C3=O)cc2)CC1` has an inhibition of 4.4%.
For `CCC(=O)N1CCCc2ccccc21`, the inhibition was -4.91%.
In the case of `CC(=O)c1ccc(N2CCN(S(=O)(=O)c3c(C)[nH]c(=O)[nH]c3=O)CC2)cc1`, the inhibition is reported as 2%.
With `COc1ccc(OC)c(Nc2nc(-c3ccc(O)c(O)c3)cs2)c1` the inhibition was 35.7% (active).
In the case of `Cc1ccc(N(C(=O)Cc2cccs2)C2C=CS(=O)(=O)C2)cc1Cl` (centres undefined), the inhibition is reported as 3.93%.
`CCc1nnc(NC(=O)CSc2nnnn2-c2cccc(C(C)=O)c2)s1` gave an inhibition of -3.92%.
Compound `CC(=O)NC(=S)Nc1ccc(NC(=S)NC(=O)c2ccc([N+](=O)[O-])cc2)cc1` has an inhibition of -4.8%.
For `COc1cc(OC)cc(C(=O)N[C@H](C(=O)OCC(=O)NC(C)c2ccccc2)C(C)C)c1` (some centres undefined), the inhibition was -0.99%.
In the case of `CCn1c(CSCc2c(Cl)cccc2Cl)n[nH]c1=S`, the inhibition is reported as -2.13%.
Work on `O=C(Oc1ccccc1Cl)c1ccc(N2CCOCC2)c([N+](=O)[O-])c1` yielded an inhibition of 0.46%.
For `COc1ccc(C(=O)NC(Cc2ccc(OC(=O)c3ccc(OC)cc3)cc2)C(=O)O)cc1` (centres undefined), the inhibition was -2.6%.
`CC(C)NC(=S)N1CCN(S(C)(=O)=O)CC1` showed an inhibition of -5.62%.
`COc1ccc(C(=O)C[n+]2ccc(C)cc2)cc1` gave an inhibition of -3%.
Work on `COc1ccc(NC(=S)Nc2ccccc2Cl)cn1` yielded an inhibition of 4%.
For `CCCN(CCC)S(=O)(=O)c1ccc(C(=O)NNC(=O)c2cc(OC)c(OC)c(OC)c2)cc1`, the inhibition was -3.01%.
With `CN(NC(=O)c1ccccc1F)c1nc(C(F)(F)F)nc2ccccc12` the inhibition was 73.2% (active).
For `CCN(CC)c1ccc(NC(=O)c2ccc(Cl)nc2)cc1`, the inhibition was 81.4% (active).
